A selection: hits, their analogues and other compounds. The true share with any hit is near 19%.
IL1B secr inh = blocks inflammasome-driven IL-1 beta release | THP-1 LPS/ATP IL-1B secretion, AlphaLISA, 16 h; hits give low values | actives 4.7% (n = 360,000) | activity change, % at 57.5 µM; in the data active = activity change below about -50%; inconclusive = mostly about -30% to -49%
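Secreted IL-1B measured by AlphaLISA bead assay after 16 h compound exposure of THP-1 cells; compounds (final up to 57.5 uM) added 1 h before LPS (250 ng/mL) and ATP (1.25 mM) stimulation; lower signal means less secretion.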
HT1080NT lethal = kills 2HG-producing HT-1080-NT fibrosarcoma cells; Potency, µM (highest dose often 46.1 µM), hits mostly cytotoxic; actives 1.6% (n = 360,000); HT-1080-NT fibrosarcoma viability, CellTiter-Glo ATP luminescence, 48 h;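 note: NT is the 2HG producing partner of a matched IDH1 knockdown line; nearly all actives have a fitted effect of over 55% in size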
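Viability of the 2HG-overproducing fibrosarcoma line after 48 hours of compound exposure at 37 degrees C was determined by luminescence with CellTiter-Glo, and concentration-effect curves were then fitted and categorized.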
TDP1 cell noCPT = qHTS for Inhibitors of human tyrosyl-DNA phosphodiesterase 1 (TDP1): qHTS in cells in absence of CPT. actives 15% (n = 420,000). Potency, µM (highest dose often 46.2 µM), hits mostly inhibitors. DT40 Tdp1-/- hTDP1 cells, no CPT, ATP luminescence, 48 h. AID 686978, 2013; note: nearly all actives have a fitted effect of over 55% in size
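Luminescent ATP content (CellTiter-Glo) served as the growth readout. Knockout chicken DT40 cells expressing human TDP1 were exposed to compounds without camptothecin for a minimum 48 hr at 37 °C.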
TDP1 cell CPT = DT40-hTDP1 cell growth loss with CPT. AID 686979. Potency, µM (titrated, usually from 46.2 µM), hits mostly inhibitors. actives 12% (n = 420,000). chicken DT40 Tdp1-/-;hTDP1 cells + 20 nM CPT, ATP luminescence, 48 h; note: nearly all actives have a fitted effect of over 55% in size
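Cell growth measured by CellTiter-Glo luminescence after a minimum 48 h, 37 C compound exposure with 20 nM CPT in Tdp1-knockout DT40 cells stably expressing hTDP1, seeded 400/well; qHTS titration format.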
HT1080 IDH1KD tx = kills HT-1080 cells with IDH1 knockdown. AID 686971. actives 2% (n = 360,000). HT-1080 IDH1 knockdown viability, ATP luminescence, 48 h. Potency, µM (highest dose often 46.1 µM), actives largely listed as cytotoxic
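HT-1080-IDH1KD cells (IDH1 knocked down), 750/well in RPMI with 5% FBS, treated with compound 48 h at 37 degrees C. Viability by CellTiter-Glo luminescence, normalised to DMSO and no-cell wells; concentration-response curves classed.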
A number is an active result; 0 = inactive; ? = inconclusive; - = no result given; ! = not active in a repeat. Unless noted, calls come from the whole dose curve; as a rule, active = well fitted curve in the direction sought with a large enough effect; inconclusive = small, poorly fitted or top-dose-only effect, or another doubt; inactive = no such curve, though single readings can be large; an effect the other way counts as inactive or inconclusive.

SMILES	IL1B secr inh	HT1080NT lethal	TDP1 cell noCPT	TDP1 cell CPT	HT1080 IDH1KD tx
COc1ccc(Nc2nc(NC(C)C)nc3ccsc23)cc1OC	-89	?	18µM	18µM	0
CCCCn1c(N)c(C(=O)NCCN2CCOCC2)c2nc3ccccc3nc21	-54.2	?	23.1µM	14.6µM	?
CC(C)(O)C1C2OC(=O)C1C1(O)CC3OC34C(=O)OC2C14C (configuration not stated)	0	0	0	0	0
Cc1ccc(-n2c(/C=C/c3cccc4ccccc34)nc3ccccc3c2=O)cc1	-	-	20.6µM	?	-
CN(C)C1(c2nnnn2CCOC(=O)Nc2ccc(Cl)cc2)CCCCC1	0	0	18.4µM	?	0
CCC(=O)O[C@H]1CC[C@H]2[C@@H]3CCC4=CC(=O)CC[C@]4(C)[C@H]3CC[C@]12C	-71.6	-	?	?	-
O=C(c1ccc2c(c1)N(Cc1ccc(F)cc1)C(=O)c1ccccc1S2)N1CCC2(CC1)OCCO2	-	-	16.4µM	16.4µM	-
O=c1c2ccccc2cnn1Cc1n[nH]c(=S)n1C1CC2CCC1C2 (configuration not stated)	0	0	18.4µM	?	0
O=C(CSc1ccc(-c2ccco2)nn1)Nc1ccccc1	0	0	?	0	0
CC(=O)[C@H]1[C@H](C#N)C[C@H]2[C@@H]3CC=C4C[C@@H](O)CC[C@]4(C)[C@H]3CC[C@@]21C	0	0	13µM!	?	0
COC(=O)C1=C(c2ccc(F)cc2OCc2ccccc2)C[C@@H]2CC[C@H]1N2C(=O)NCC1CC1	0	0	8.2µM	7.3µM	0
Cn1cc([N+](=O)[O-])c(C(=O)Nc2ccc3c(C(F)(F)F)cc(=O)oc3c2)n1	-95.0	?	0	0	?
CCCCn1c(C)c(C(=O)OCC)c2c(CN3CCCC3)c(O)ccc21	-79	?	12µM	18µM	0
NN=C1C(Cl)=C(Cl)C(Cl)=C1Cl	?	0	?	?	0
Cc1cccc(NP2(=O)NCCCN2)c1	0	0	0	0	0
CCOP(=S)(OCC)O/N=C(\C#N)c1ccccc1	-	-	0	0	-
O=C1NC(=O)C(=Cc2ccccc2[N+](=O)[O-])C(=O)N1	0	0	16µM	15µM	0
COc1cc2c3cc1Oc1cc(ccc1O)C[C@@H]1c4c(cc(OC)c(O)c4Oc4ccc(cc4)C[C@H]3N(C)CC2)CCN1C	0	0	4.61µM	4.11µM	0
COc1ccc(Cn2c(=O)oc3ccc(C)cc32)cc1OC	0	0	18µM	15µM	0
CCOc1ccc(CN2C(=O)c3ccccc3Sc3ccc(C(=O)N4CCC5(CC4)OCCO5)cc32)cc1	-	-	?	18.4µM	-
COC1CC(C)C(OC)c2cc(O)cc(c2O)NC(=O)C(C)=CC=CC(C)C(OC(N)=O)C(C)=CC(C)C1OC (configuration not stated)	-101	0	0.15µM	0.092µM	23µM
Cc1ccc(S(=O)(=O)Oc2ccccc2C=C2C(=O)NC(=O)NC2=O)cc1	-55	0	0	0	0
COc1cc2c(cc1-c1cc3cc4ccoc4cc3oc1=O)OCO2	-	-	0	0	-
NCC(=O)c1ccc(Br)cc1	-	-	0	0	-
O=c1ccc2cc(O[C@H]3OC(CO)C(O)C(O)C3O)c(O)cc2o1 (some centres not stated)	-	-	0	0	-
SMILES	IL1B secr inh	HT1080NT lethal	TDP1 cell noCPT	TDP1 cell CPT	HT1080 IDH1KD tx
CC1CCN(c2ccccc2NC(=O)c2cc3ccccc3o2)CC1	0	0	?	?	0
CCOC(=O)[C@]12Cc3cc(OC)ccc3[C@H]1N(C1CCCCC1)C(=O)c1ccccc12	-122	2.6µM	2.3µM	2.1µM	2.3µM
NS(=O)(=O)c1cccc(N2CCNCC2)c1	0	0	0	0	0
CC=C(C)C(=O)O[C@H]1C(C)=C2[C@@H]3OC(=O)[C@@](C)(O)[C@@]3(O)[C@@H](OC(=O)CCC)C[C@](C)(OC(C)=O)[C@@H]2[C@@H]1OC(=O)CCCCCCC	-	-	0.116µM	0.206µM	-
Fc1ccc(C(OCCN2CCN(C/C=C/c3ccccc3)CC2)c2ccc(F)cc2)cc1	-	-	3.3µM	5.2µM	-
c1ccc2sc(C3(N4CCCCC4)CCCCC3)cc2c1	-	-	18.4µM	26.6µM	-
CSc1ncc(/C=C2/C(=O)NC(=O)N(c3ccc(Cl)cc3)C2=O)cn1	0	0	0	0	0
COc1cc2c3c(c1OC)Oc1ccc(cc1)C[C@H]1c4c(cc(OC)c(OC)c4Oc4ccc(cc4)C[C@@H]3N(C)CC2)CCN1C	0	0	18.4µM	16.4µM	0
Cc1ccc(-c2cc(-c3ccc(C)cc3)[n+](C)o2)cc1	0	0	0.326µM	0.461µM	?
CCC(=NCCCn1ccnc1)c1c(O)n(-c2ccc(OC)cc2)c(=O)[nH]c1=O	0	0	0	0	0
CCCC[n+]1cc(=N)o[n-]1	0	0	0	0	0
Cc1ccc([C@H]2C[C@@H](O)[C@H](n3cc(COC(=O)c4ccccc4)nn3)CN2CC2CCCCC2)cc1	0	0	?	?	0
Cc1cccc(-n2c(/C=C/c3cn(C)c4ccccc34)nc3ccccc3c2=O)c1	-	-	9.2µM	6.51µM	-
CCOc1cc2[nH]c(=O)n(CCCCC(=O)N3CCN(c4cccc(Cl)c4)CC3)c(=O)c2cc1OCC	-	-	5.2µM	2.3µM	-
CC(=O)CCC(C)=O	0	0	0	0	0
NN=C(N)N	0	0	?	0	0
Cc1ccc(NC(=O)NCc2ccc3c(c2)CCN3C(=O)c2ccccc2)c(Cl)c1	-	-	23.1µM	?	-
Cc1ccsc1CNCCc1ccccc1F	0	0	0	0	0
CC1CC(C)CC(C)C(O)C(C#N)=CC=CCC(C2CCCC2C(=O)O)OC(=O)CC(O)C(C)C1 (configuration not stated)	-103.2	0.0092µM	0.103µM	0.0082µM	0.184µM
CC(=O)N1CC[N+](C)(C)CC1	-	-	0	0	-
C[C@@H]1CC[C@@]2(NC1)O[C@H]1C[C@H]3[C@@H]4CC=C5C[C@@H](O)CC[C@]5(C)[C@H]4CC[C@]3(C)[C@H]1[C@@H]2C	0	0	0	0	0
Fc1cccc(-c2ccc3c(c2)CN(C(=S)NCCc2ccccc2)Cc2cnnn2-3)c1	-57.4	?	?	?	0
CCOC(C(=O)OCCCN(CC)CC)(c1ccccc1)c1ccccc1	?	0	?	0	0

Screens (PubChem)
